Experimental data from PubChem BioAssay AID1345085 (National Center for Advancing Translational Sciences (NCATS), 2018).
Records with an inconclusive call do not appear. The source made the active and inactive calls. Calls come from the whole dose curve; as a rule, active = well fitted cell-killing curve with a large enough effect; inconclusive = small, poorly fitted or top-dose-only effect, or effect the other way; inactive = no such curve, though single readings can be large or run the other way.

System: Tov-21-G
Assay: Confirmatory qHTS for gynecologic anti-cancer compounds from libraries of approved drugs and bioactive compounds; note: nearly all actives have a fitted effect of over 55% in size
Details: gynecologic cancer cell panel viability, ATPlite luminescence, 48 h; series mostly up to 57.7 µM
How it was run: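 IC50 values derive from an ATPlite ATP-content luminescence assay following 48 h treatment at 37 C. Each compound ran as an 11-concentration, threefold series (57.5 uM to 0.977 nM); HEK 293T served as control line for selectivity index.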
Potency is the fitted concentration of half-maximal effect.

CCCC(Nc1nc(-c2ccc(NC(=O)NCC)c(OC)c2)ncc1C)c1cccnc1 (stereo unspecified)
Potency: 30.6 nM (active)

COc1cc(Nc2c(C#N)cnc3cc(OCCCN4CCN(C)CC4)c(OC)cc23)c(Cl)cc1Cl
Potency: 1720 nM (active)

COCCOc1nc(-c2ccc(Cl)c(Cl)c2)n(-c2ccc(NC(=O)CCl)cc2)n1
Potency: 1720 nM (active)

CC1=C(CO)C(=O)O[C@@H]([C@@H](C)[C@H]2CC[C@H]3[C@@H]4C[C@H]5O[C@]56[C@@H](O)C=CC(=O)[C@]6(C)[C@H]4CC[C@]23C)C1
Potency: 3350 nM (active)

Cc1ccn(-c2ccc(-c3ncco3)cc2)c(=O)c1-c1ccc2nc(N)ncc2c1
Potency: 6110 nM (active)

CCC1=CC2CN(C1)Cc1c([nH]c3ccccc13)[C@@](C(=O)OC)(c1cc3c(cc1OC)N(C)[C@H]1[C@@](O)(C(=O)OC)[C@H](OC(C)=O)[C@]4(CC)C=CCN5CC[C@]31[C@@H]54)C2 (stereo partly specified)
Potency: 2370 nM (active)

COc1cc(N2CCC(N(C)C)CC2)ccc1Nc1ncc(Cl)c(Nc2ccccc2P(C)(C)=O)n1
Potency: 1720 nM (active)

C#C[C@]1(O)CC[C@H]2[C@@H]3CCC4=CC(=O)CC[C@@H]4[C@H]3CC[C@@]21CC
Potency: inactive

O=C(/C=C/c1cccc(S(=O)(=O)Nc2ccccc2)c1)NO
Potency: 4730 nM (active)

CC(Oc1ccc2[nH]nc(/C=C/c3cnn(CCO)c3)c2c1)c1c(Cl)cncc1Cl (stereo unspecified)
Potency: 6110 nM (active)

O=C1NC(=O)C(c2cnc3ccccn23)=C1c1cn2c3c(cccc13)CN(C(=O)N1CCOCC1)CC2
Potency: 544 nM (active)
